In PubChem BioAssay AID504332 (National Center for Advancing Translational Sciences (NCATS), 2011):
Out of some 350,000 compounds screened, about 31,000 (8.9%) were called active. Entries that show only a call come without a potency. Inconclusive results (about 15%) are left out. This is one part of a sample in which actives are shown more often than they occur. Calls follow the shape of the dose curve; as a rule, active = well fitted inhibition curve with a large enough effect; inconclusive = small, poorly fitted or top-dose-only effect; inactive = no such curve, though single readings can be large or run the other way.

Target: Histone-lysine N-methyltransferase EHMT2 (Homo sapiens) (UniProt Q96KQ7)
Assay: qHTS Assay for Inhibitors of Histone Lysine Methyltransferase G9a; also: nearly all actives have a fitted effect of over 75% in size
Details: G9a H3K9 monomethylation, AlphaScreen, 2 h; series mostly up to 59 µM
How it was run: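 Methyltransferase reactions run at room temperature for 2 h (20 nM enzyme, 500 nM biotin-H3K9 peptide, 20 uM SAM) after a 15 min compound preincubation; product detected by AlphaScreen beads and anti-H3K9me1 antibody.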
Potency is read from the fitted curve at half-maximal effect.

Sequence of Histone-lysine N-methyltransferase EHMT2 (Homo sapiens) (Q96KQ7 913-1193 limits assumed): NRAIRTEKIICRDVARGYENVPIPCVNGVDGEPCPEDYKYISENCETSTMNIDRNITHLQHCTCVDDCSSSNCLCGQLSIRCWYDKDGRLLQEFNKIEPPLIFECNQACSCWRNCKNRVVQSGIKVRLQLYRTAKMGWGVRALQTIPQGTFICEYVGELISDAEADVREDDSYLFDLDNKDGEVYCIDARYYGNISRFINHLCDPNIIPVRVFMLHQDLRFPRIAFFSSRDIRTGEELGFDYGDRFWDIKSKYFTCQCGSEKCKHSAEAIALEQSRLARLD

Question: With Cc1cc(/C=C2/SC(=O)N(CC(=O)N3CCCC3)C2=O)ccc1N1CCOCC1 as the molecule, how does the Potency read?
Answer: inactive

Question: Which activity, negative = inhibition does the source give for Cc1ccc(NC(=O)C2CC2c2ccccc2)cc1 (stereo not drawn) here?
Answer: 18.3% [at 2.33 µM] (inactive)

Question: Cc1cccc(S(=O)(=O)N2CN(CC3CCCO3)c3nc4ccccc4nc32)c1 (stereo not drawn) was tested. Which Potency did it give?
Answer: 50.1 µM (active)

Question: Which Potency does the source give for O=C(NCC(c1ccc(Cl)cc1)N1CCOCC1)c1ccccc1F (stereo not drawn) here?
Answer: inactive

Question: With CSc1nc(-c2ccccc2Cl)nc2c1Cc1c(CO)cnc(C)c1O2 as the molecule, how does the Potency read?
Answer: inactive

Question: Which activity, negative = inhibition does the source give for Cc1nc(N)nc(SCc2ccc([N+](=O)[O-])cc2)c1N here?
Answer: -1.52% [at 12.7 µM] (inactive)

Question: For CN(CC(=O)Nc1cccc(C(F)(F)F)c1)S(=O)(=O)c1cccs1, which Potency is on record?
Answer: inactive

Question: Which Potency does the source give for Cc1ccc(S(=O)(=O)N2CCN(CC(=O)N/N=C/c3cc([N+](=O)[O-])ccc3Cl)CC2)cc1 here?
Answer: inactive

Question: Which Potency does the source give for C1=C(N2CCOCC2)/C(=C/c2nc3ccccc3[nH]2)CC1 here?
Answer: 20 µM (active)

Question: Which Potency does the source give for CCCCC12CN3CC(C)(CN(C1)C3c1ccc(O)c(OC)c1)C2=O (stereo not drawn) here?
Answer: inactive

Question: Which Potency does the source give for Cc1cc(Cl)ccc1OCC(=O)N(Cc1ccc(N(C)C)cc1)C1CCS(=O)(=O)C1 (stereo not drawn) here?
Answer: 10 µM (active)

Question: With COc1cc(C(=O)OCc2ccc([N+](=O)[O-])cc2)cc(OC)c1OC as the molecule, how does the Potency read?
Answer: inactive

Question: With O=C(NCc1ccc(Cl)cc1)C(=O)NCC1CCCN1S(=O)(=O)c1cccs1 (stereo not drawn) as the molecule, how does the Potency read?
Answer: inactive

Question: How did the Potency turn out when Fc1ccc(/C=N/n2c(COc3ccccc3)n[nH]c2=S)cc1 was run?
Answer: 1.58 µM (active)

Question: With COc1ccc(CN2CCc3nc(Nc4ccccc4)ncc3C2)c(OC)c1OC as the molecule, how does the Potency read?
Answer: inactive

Question: How did the Potency turn out when O=C(CN1CCC(O)(c2cccc(C(F)(F)F)c2)CC1)NCCc1ccccc1 was run?
Answer: inactive

Question: For O=C1CCN(C(=S)NCCc2ccccc2)CC1, which activity, negative = inhibition is on record?
Answer: -0.505% [at 102 µM] (inactive)

Question: Cc1ccc2nc(SCC(=O)N3CC(C)OC(C)C3)nc(=O)n2c1 (stereo not drawn) was tested. Which Potency did it give?
Answer: inactive

Question: Cc1cc(NC(=O)CN2CCC(O)(c3cccc(F)c3)CC2)no1 was tested. Which Potency did it give?
Answer: 8.91 µM (active)

Question: COc1ccc2cc(-c3nc(Cl)c4c5c(sc4n3)CC(C)CC5)c(=O)oc2c1 (stereo not drawn) was tested. Which Potency did it give?
Answer: inactive

Question: For CC(NC(=S)NC1CCCCC1)C(c1ccccc1)N1CCOCC1 (stereo not drawn), which Potency is on record?
Answer: inactive

Question: Which Potency does the source give for O=S(=O)(N1CCOCC1)N1CCN(c2ccccc2F)CC1 here?
Answer: inactive

Question: Which Potency does the source give for COc1cccc(-c2n[nH]c3c2C(c2cccc(O)c2)N(C)C3=O)c1 (stereo not drawn) here?
Answer: inactive

Question: With Cn1c(=O)n(C)c2cc(/C=N/NC(=O)c3cccc(Br)c3)ccc21 as the molecule, how does the Potency read?
Answer: inactive

Question: With COc1ccc(NC(=O)CSc2nccn2Cc2ccc3c(c2)OCO3)cc1 as the molecule, how does the Potency read?
Answer: inactive

Question: CC(CN1CCCCC1)c1ccccc1 (stereo not drawn) was tested. Which Potency did it give?
Answer: 11.2 µM (active)

Question: Which Potency does the source give for Cc1ccc(O)c(/C=N/NC(=O)COc2ccc3c(C)cc(=O)oc3c2)c1 here?
Answer: inactive

Question: How did the Potency turn out when COc1ccc(/C=N/Nc2cc(N3CCOCC3)nc(C)n2)c(OC)c1 was run?
Answer: inactive

Question: For Cc1cc(OC(=O)c2ccccc2)c([N+](=O)[O-])c(=O)[nH]1, which Potency is on record?
Answer: inactive

Question: For COc1ccc(S(=O)(=O)N2CCOCC2)cc1C(=O)NC1CCCCC1, which Potency is on record?
Answer: inactive

Question: Which Potency does the source give for COc1ccc(NC(=O)CN(C)C(=O)c2cc(-c3ccc(C)o3)nc3ccccc23)cc1 here?
Answer: 4.47 µM (active)

Question: How did the activity, negative = inhibition turn out when O=C(CSc1nnc(N2CCOCC2)n1-c1cccc(F)c1)N1CCN(c2ccccn2)CC1 was run?
Answer: -9.34% [at 12.7 µM] (inactive)

Question: How did the Potency turn out when COC(=O)C1=C(C(=O)OC)C(c2cc([N+](=O)[O-])ccc2O)c2sc(=O)[nH]c2S1 (stereo not drawn) was run?
Answer: 44.7 µM (active)

Question: For CCOC(=O)c1nn(-c2cccc(C)c2)cc1C(=O)c1ccccc1, which activity, negative = inhibition is on record?
Answer: -45.6% [at 2.33 µM] (inactive)

Question: How did the Potency turn out when COc1cc(NC(=O)N2CCOCC2)cc(OC)c1 was run?
Answer: inactive

Question: For COc1ccc(N2CCN(C(=O)CSCc3nc(-c4ccccc4Cl)oc3C)CC2)cc1, which Potency is on record?
Answer: inactive

Question: Cn1ccc(=Nc2ccc(NC(=O)c3ccc(N=c4ccn(C)c5ccc([N+](=O)[O-])cc45)cc3)cc2)cc1 was tested. Which Potency did it give?
Answer: 15.8 µM (active)

Question: With CCOc1ccc(-c2nonc2NC(=O)c2oc3ccc(C)cc3c2C)cc1OCC as the molecule, how does the Potency read?
Answer: inactive

Question: How did the Potency turn out when Cc1ccccc1C(=O)NCc1nc(-c2ccc(Cl)cc2)no1 was run?
Answer: inactive

Question: With O=C(c1ccc(Br)cc1)N(Cc1cccs1)c1ccc(F)cc1 as the molecule, how does the Potency read?
Answer: inactive

Question: With CC(C)Nc1nnc(SC(C)C(=O)N(C)C2CCCCC2)s1 (stereo not drawn) as the molecule, how does the activity, negative = inhibition read?
Answer: 7.92% [at 0.501 µM] (inactive)

Question: Which activity, negative = inhibition does the source give for CC(=O)NS(=O)(=O)c1ccc(NC(=S)NC(=O)C(C)(C)C)cc1 here?
Answer: -14.5% [at 0.501 µM] (inactive)

Question: For COc1ccc(NC(=O)C(=O)NCC(=O)Nc2cccc(C(F)(F)F)c2)cc1, which Potency is on record?
Answer: inactive

Question: Cc1cc(C)cc(NC(=O)c2cnc3sc(N4CCCC4)nn3c2=O)c1 was tested. Which Potency did it give?
Answer: inactive

Question: Which Potency does the source give for COc1cccc(CNC(=O)CCc2nc(-c3ccc(C)cc3)no2)c1 here?
Answer: inactive

Question: How did the Potency turn out when Cc1ccc2oc(C(=O)N3CCN(C)C[C@@H]3C(C)C)c(C)c2c1 was run?
Answer: inactive

Question: Which Potency does the source give for CC(C)S(=O)(=O)c1oc(-c2ccc(F)cc2)nc1S(=O)(=O)c1ccc(F)cc1 here?
Answer: inactive

Question: With CCN(c1ccc(NC(=O)COC(=O)CCc2nc3ccccc3n2-c2ccccc2)cc1)C(C)C as the molecule, how does the Potency read?
Answer: 15.8 µM (active)

Question: How did the activity, negative = inhibition turn out when CCSc1nc2sc3c(c2c(=O)[nH]1)CC(C)(C)OC3 was run?
Answer: 7.55% [at 102 µM] (inactive)

Question: How did the Potency turn out when COc1ccccc1N(C(=O)Cn1nnc2ccccc21)C(C(=O)NCc1ccco1)c1ccc(C)o1 (stereo not drawn) was run?
Answer: 50.1 µM (active)

Question: With Cc1nnc(NC(=O)C(c2ccccc2)c2ccccc2)s1 as the molecule, how does the Potency read?
Answer: inactive

Question: For COc1ccccc1NC(=O)c1cc(C2CC2)nc2c1c(C)nn2-c1ccc(C)cc1, which Potency is on record?
Answer: inactive

Question: How did the Potency turn out when N#Cc1cccc(NC(=O)CN2CCCCCC2)c1 was run?
Answer: inactive

Question: For COc1ccc(NC(=O)CN(C)CC(=O)Nc2cccc(C(F)(F)F)c2)cc1, which Potency is on record?
Answer: inactive

Question: COc1cc(-c2nnn(CC(=O)NCc3ccccc3)n2)cc(OC)c1OC was tested. Which Potency did it give?
Answer: inactive

Question: With CCCNC(=O)C(CC)n1nc(CC)n2c(cc3oc(C)cc32)c1=O (stereo not drawn) as the molecule, how does the Potency read?
Answer: inactive

Question: With Cc1ccc(CC2CC(=O)N(c3ccc4c(c3)OCCO4)C2=O)cc1 (stereo not drawn) as the molecule, how does the activity, negative = inhibition read?
Answer: 10.7% [at 102 µM] (inactive)

Question: For O=C(c1ccc(Oc2ccc(Cl)cc2)c([N+](=O)[O-])c1)N1CCCC1, which Potency is on record?
Answer: inactive

Question: Which Potency does the source give for O=C(Oc1cccc(C(=S)N2CCOCC2)c1)c1cccc(Cl)c1 here?
Answer: inactive

Question: COc1ccc(-c2nc(Cn3c(=O)cc(C)c4c(C)nn(-c5ccccc5)c43)c(C)o2)cc1OC was tested. Which Potency did it give?
Answer: inactive

Question: For CC1CCCC(NC(=O)CSc2nccn2C)C1C (stereo not drawn), which Potency is on record?
Answer: 15.8 µM (active)

Question: For Cc1ccccc1CN1C[C@@H]2C[C@@H](c3cn(C)nc3-c3ccccc3)N3CCC[C@@]23C1=O, which Potency is on record?
Answer: 10 µM (active)

Question: O=C(c1c(F)cccc1Cl)N1CCN(S(=O)(=O)c2ccc3c(c2)OCCCO3)CC1 was tested. Which Potency did it give?
Answer: inactive
